# Screens (PubChem)
# In the library only some 19% were active in any assay of this set; here they are far more common.
# TDP1 cell CPT: growth inhibition of DT40 Tdp1-/-;hTDP1 cells with camptothecin (screen for TDP1 inhibitors). chicken DT40 Tdp1-/-;hTDP1 cells + 20 nM CPT, ATP luminescence, 48 h. Potency, µM (series often up to 46.2 µM), for inactives: at the top dose activity change, negative = growth inhibition, most hits filed as inhibitors. actives 12% (n = 420,000); note: potency is the fitted concentration of half-maximal effect; nearly all actives have a fitted effect of over 55% in size
#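 Chicken DT40 Tdp1-/- cells stably complemented with human TDP1 were seeded at 400 cells/well in medium containing 20 nM camptothecin, exposed to pin-transferred compounds, and grown at 37 °C for at least 48 hr. Viability was read as ATP luminescence.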
# HT1080 IDH1KD tx: kills HT-1080 cells with IDH1 knockdown. HT-1080 IDH1 knockdown viability, ATP luminescence, 48 h. AID 686971. Potency, µM (titrated, usually from 46.1 µM), without a hit: at the highest dose activity, negative = toxicity, most hits filed as cytotoxic. actives 2% (n = 360,000);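 note: potency is the fitted concentration of half-maximal effect; 0% = DMSO wells and -100% = cell-free medium wells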
#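 HT-1080-IDH1KD cells (IDH1 knocked down), 750/well in RPMI with 5% FBS, treated with compound 48 h at 37 degrees C. Viability by CellTiter-Glo luminescence, normalised to DMSO and no-cell wells; concentration-response curves classed.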
# HT1080-NT tox: kills 2HG-producing HT-1080-NT fibrosarcoma cells | HT-1080-NT fibrosarcoma viability, CellTiter-Glo ATP luminescence, 48 h | Potency, µM (series often up to 46.1 µM), without a hit: at the highest dose activity, negative = less viability, most hits filed as cytotoxic | actives 1.6% (n = 360,000);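 note: NT is the 2HG producing partner of a matched IDH1 knockdown line; potency is the fitted concentration of half-maximal effect; 0% = DMSO-treated cells and -100% = media-only wells without cells; nearly all actives have a fitted effect of over 55% in size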
#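 Viability of the 2HG-overproducing fibrosarcoma line after 48 hours of compound exposure at 37 degrees C was determined by luminescence with CellTiter-Glo, and concentration-effect curves were then fitted and categorized.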
# DT40 TDP1 no CPT: qHTS for Inhibitors of human tyrosyl-DNA phosphodiesterase 1 (TDP1): qHTS in cells in absence of CPT; DT40 Tdp1-/- hTDP1 cells, no CPT, ATP luminescence, 48 h; Potency, µM (top dose mostly 46.2 µM), without a hit: at the highest dose activity change, negative = growth inhibition, most hits filed as inhibitors; actives 15% (n = 420,000); AID 686978, 2013; note: potency is the fitted concentration of half-maximal effect; nearly all actives have a fitted effect of over 55% in size
#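 No-CPT arm: Tdp1-/-;hTDP1 DT40 cells (400/well) plus compounds, incubated ≥48 hr at 37 °C. Readout CellTiter-Glo luminescence.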
# IL1B secr inh: inhibitors of inflammasome signaling (IL-1 beta secretion); THP-1 LPS/ATP IL-1B secretion, AlphaLISA, 16 h; stronger effect = lower value; activity change, % at 57.5 µM; actives 4.7% (n = 360,000); AID 743279; in the data active = activity change below about -50%; inconclusive = mostly about -30% to -49%
#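 Secreted IL-1B measured by AlphaLISA bead assay after 16 h compound exposure of THP-1 cells; compounds (final up to 57.5 uM) added 1 h before LPS (250 ng/mL) and ATP (1.25 mM) stimulation; lower signal means less secretion.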
# An asterisk follows results filed as active; ? = inconclusive; . = no result given; [ ] = dose if it differs, or a comment. Unless noted, calls come from the whole dose curve; as a rule, active = well fitted curve in the direction sought with a large enough effect; inconclusive = small, poorly fitted or top-dose-only effect, or another doubt; inactive = no such curve, though single readings can be large; an effect the other way counts as inactive or inconclusive. Unless noted, % is set by controls: 0 for no effect and ±100 for the full control effect.
SMILES,TDP1 cell CPT,HT1080 IDH1KD tx,HT1080-NT tox,DT40 TDP1 no CPT,IL1B secr inh
COc1ccc(CCn2c(NN)nc3c2c(=O)[nH]c(=O)n3C)cc1,4.6µM*,?,8.2µM*,5.2µM*,73
Cc1ccc(OCC(=O)Nc2cc(-c3nc4cc(Cl)ccc4o3)ccc2C)c(C)c1,-24%,.,.,-12%,.
OC(COC(c1ccc(Cl)cc1)c1ccc(Cl)cc1)CN1CCc2ccccc2C1 (configuration not stated),?,?,21µM*,?,-80*
CC(=O)Nc1cc(Br)ccc1O,3%,-1%,7%,12%,1
COC(=O)c1sc(NC(=O)c2ccc([N+](=O)[O-])o2)c(C#N)c1C,9.2µM*,-3%,0%,6.5µM*,?
COc1ccc(Cc2c(-c3ccco3)nc3ccc(Cl)cn23)c(C)c1,?,?,-24%,?,-4
CC1(C)CC2(OC2c2ccccc2[N+](=O)[O-])C(=O)c2ccccc21 (configuration not stated),16µM*,-12%,-12%,18µM*,3
O=C(Cc1cccs1)NNC(=S)NC(=O)c1ccco1,?,?,-16%,29µM*,34
CCCCNS(=O)(=O)c1ccc(NC(=O)Cc2ccccc2[N+](=O)[O-])cc1,0%,-9%,-9%,-24%,16
COc1ccccc1C(=O)N[C@@H]1c2ccccc2C2(CCN(C(=O)c3ccnn3C)CC2)[C@H]1OC,-3%[9.04 µM],.,.,?,.
Cc1cccc(N2CCN(c3ccc4cc(S(=O)(=O)N5CCCCC5)ccc4n3)CC2C)c1 (configuration not stated),12µM*,9%,0%,16µM*,42
COc1ccc(NC(=O)CSC2=Nc3ccccc3C3=NC(Cc4ccccc4)C(=O)N23)cc1 (configuration not stated),?,.,.,21µM*,.
CCN(CC)C(=O)C1=C(C)N(CCC2=CCCCC2)C(=O)C(CC(=O)NCCN2CCOCC2)C1 (configuration not stated),-2%,1%,6%,-6%,14
Cc1cccc2cc(CN(Cc3ccc(F)cc3)C(=O)N(C)C)c3nnnn3c12,23µM*,2%,-15%,21µM*,0
O=C1COc2ccc(-c3cc(-c4ccccc4)c4c(n3)-c3ccccc3OC4)cc2N1,13µM*,.,.,9.2µM*,.
COc1ccccc1N1CCN(S(=O)(=O)c2cc(Br)cnc2N)CC1,?,?,-10%,?,-11
CC(CCC(C)C(C)(C)C)[C@@H]1CC[C@H]2C3C[C@H](OS(O)(=S)=S)[C@H]4C[C@H](OS(O)(=S)=S)[C@@H](OS(O)(=S)=S)C[C@]4(C)[C@H]3CC[C@]12C (stereo partly drawn) (tested in a mixture with another compound),?,?,9.2µM*,?,-76*
COc1ccc(/C=C2/SC(=S)N(CCCC(=O)Nc3ccc(O)cc3)C2=O)cc1,?,?,?,?,-17
COCCNC(=O)c1cccc(OC2CCN(Cc3ccccc3C)CC2)c1,15%,3%,-5%,7%,34
Cc1cc(C)c(NC(=O)Cn2c(=O)n(CCC(=O)N3CCc4ccccc4C3)c(=O)c3ccccc32)c(C)c1,13µM*,.,.,0.52µM*,.
CCCCCCCCNc1ncnc2ccccc12,0.29µM*,?,?,0.26µM*,-61*
CCOc1ccc(C(=O)N2CCN(Cc3cc(=O)n4nc(-c5ccccc5Cl)sc4n3)CC2)cc1,-4%,.,.,-6%,.
O=C(c1ccco1)N1CCN(Cc2nnc(-c3ccccc3)o2)CC1,14%,5%,1%,-2%,2
O=C(CSc1ncnc2ccccc12)NCCc1ccccc1,-2%,7%,13%,-8%,-21
COc1ccc(C)cc1NC(=O)Nc1ccccc1,-18%,0%[9.24 µM],0%,-19%,?
SMILES,TDP1 cell CPT,HT1080 IDH1KD tx,HT1080-NT tox,DT40 TDP1 no CPT,IL1B secr inh
Brc1ccccc1/C=N/Nc1ccc2ccccc2n1,?,-17%,?,16µM*,-9
Cc1cccc([N+](=O)[O-])c1NC(=O)CN(Cc1ccccc1)Cc1ccccc1,26µM*,-10%,-12%,21µM*,?
CCOC(=O)C1=C(CN2CCN(c3ccc(OC)cc3)CC2)NC(=O)NC1c1ccc(Cl)cc1 (configuration not stated),21µM*,.,.,15µM*,.
O=C(c1ccncc1)N1CCN(c2cccc(C(F)(F)F)c2)CC1,?,-6%,-5%,?,-2
COc1cccc(CC2(CO)CCN(C(=O)NC3CCCCC3)CC2)c1,23µM*,15%,10%,-28%,18
C(=Nc1cnc2ccccc2c1)c1cccnc1,17%,.,.,5%,.
O=C(CC1N=C2c3ccccc3N=C(SCc3ccc(Cl)cc3)N2C1=O)NCc1cccs1 (configuration not stated),-29%,.,.,-19%,.
COc1ccc(/C=C/C(=O)c2ccccc2)cc1Cn1nnc2ccccc21,?,?,?,23µM*,-99*
CC(=O)N[C@@H](C)c1nc2ccccc2n1CCCN1CCN(c2nc(-c3ccc(C)cc3)cs2)CC1,1µM*,-12%,-17%,1µM*,11
COc1ccc([C@H]2CC(=O)C=C(c3cccc(C(C)C)c3)C2)cc1,?,-1%,-20%,?,?
O=C(Cn1c(=O)n(-c2ccc(F)cc2)c(=O)c2sccc21)c1ccccc1,-8%,1%,-4%,-8%,-27
CCc1ccc2[nH]c3nc(N/N=C/c4ccc(O)cc4O)nnc3c2c1,?,5.2µM*,?,?,150
COc1cc(/C=C/C(=O)Nc2ccc(C)cc2)cc(OC)c1OC,?,-8%,-4%,16µM*,15
O=C(O)C1CC=CCC1C(=O)NCc1ccc2c(c1)OCO2 (configuration not stated),-6%,-1%,11%,-19%,5
CCCC(C)NC(=O)Cc1ccccc1 (configuration not stated),-4%,-2%,-1%,-10%,-11
CC(=O)N(Cc1ccccc1)c1nc(-c2ccccc2)cs1,1%,-9%,-1%,?,-18
CCOc1ccccc1N(CC)C(=O)Cn1ncc2c1-c1ccccc1OC2,21µM*,.,.,16µM*,.
O=C1OCCC1Sc1nnc2c(n1)[nH]c1ccccc12 (configuration not stated),12%,8%,2%,-3%,.
O=c1[nH]c(CN2CCN(S(=O)(=O)/C=C/c3ccccc3)CC2)nc2cc(Cl)ccc12,?,21µM*,9.2µM*,?,-8
